# Screens: PubChem, National Center for Advancing Translational Sciences (NCATS)
# The full list was thinned out, with hits kept by preference.
# RECQ1 inh-1 = RECQ1 (human) helicase inhibition; P46063; RECQ1 DNA unwinding, red fluorescence kinetic read; Potency, µM (top dose mostly 57.3 µM), without a hit: at the highest dose activity, negative = inhibition, actives largely listed as inhibitors; 240,000 tested, 0.54% active; AID 2549;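 further: plate controls were vehicle for no effect and no enzyme for full effect; nearly all actives have a fitted effect of over 30% in size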
# Target sequence (P46063 whole entry, looked up): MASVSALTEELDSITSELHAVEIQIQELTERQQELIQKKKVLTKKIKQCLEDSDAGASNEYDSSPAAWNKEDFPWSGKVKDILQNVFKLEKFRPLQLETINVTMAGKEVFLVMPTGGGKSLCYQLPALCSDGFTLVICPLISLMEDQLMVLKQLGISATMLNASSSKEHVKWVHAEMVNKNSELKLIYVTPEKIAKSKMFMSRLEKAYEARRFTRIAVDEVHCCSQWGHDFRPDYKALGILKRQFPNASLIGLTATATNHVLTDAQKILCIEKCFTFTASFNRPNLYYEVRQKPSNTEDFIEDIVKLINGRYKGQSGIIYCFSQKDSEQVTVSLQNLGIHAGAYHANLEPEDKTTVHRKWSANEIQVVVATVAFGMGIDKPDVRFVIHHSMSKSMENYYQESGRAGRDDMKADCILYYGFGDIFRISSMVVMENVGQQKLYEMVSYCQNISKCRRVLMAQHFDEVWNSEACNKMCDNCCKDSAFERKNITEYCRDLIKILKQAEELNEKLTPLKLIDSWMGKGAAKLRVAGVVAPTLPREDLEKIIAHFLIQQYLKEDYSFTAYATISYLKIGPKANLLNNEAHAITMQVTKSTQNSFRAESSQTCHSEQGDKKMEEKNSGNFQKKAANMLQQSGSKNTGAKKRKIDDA
#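 50 nM RECQ1T1 preincubated 15 min with compound in Tris pH 8.0 buffer with MgCl2, DTT, Tween-20 and 2.5 ug/ml poly(dI-dC); started with 200 nM TAMRA/BHQ-2 forked duplex and 2 mM ATP. Unwinding read as fluorescence (525/598 nm), two reads 2 h apart.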
# BLM inh-1 = blocks DNA unwinding by human BLM helicase; AID 2528; recombinant BLM DNA unwinding, fluorescence dequenching; P54132; Potency, µM (doses to about 56.1 µM), for inactives: at the highest dose activity change, negative = inhibition, hits mostly inhibitors; 350,000 tested, 0.2% active;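 further: plate controls were vehicle for no effect and no enzyme for full effect; nearly all actives have a fitted effect of over 35% in size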
# APE1 inh = APE1 (human) endonuclease inhibition. P27695. Potency, µM (highest dose often 65.8 µM), for the others: top-dose activity change, negative = inhibition, actives largely listed as inhibitors. 350,000 tested, 0.35% active. recombinant APE1, TAMRA/BHQ-2 abasic DNA cleavage fluorescence;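 further: plate controls were vehicle for no effect and reference inhibitor for full effect; nearly all actives have a fitted effect of over 55% in size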
#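 Kinetic fluorescence read (525 ex/598 em nm, three reads 60 s apart) of AP-site incision; signal = third minus first read. Enzyme 0.75 nM, dual-labelled THF duplex 50 nM, compound preincubation 15 min RT.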
# TDP1 inh = blocks human tyrosyl-DNA phosphodiesterase 1; AID 485290; Q9NUW8; recombinant TDP1, AlphaScreen DNA substrate cleavage; 350,000 tested, 0.28% active; Potency, µM (doses to about 130 µM), for inactives: at the top dose activity change, negative = inhibition, usual class: inhibitors; further: on the % scale 0 is the no-effect control and ±100 the full control effect; nearly all actives have a fitted effect of over 40% in size
#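 Tdp1 1 nM final; 15 min RT w/ cpd; substrate 15 nM, 5 min; beads 10 ug/ml, 10 min; AlphaScreen read. Neg ctrl: no enzyme.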
# L3MBTL1 inh-1 = L3MBTL1 (human) inhibition. Q9Y468. AlphaScreen L3MBTL1–H3K9me1 peptide binding. Potency, µM (top dose mostly 57.1 µM), for inactives: top-dose activity, negative = inhibition, usual class: inhibitors. 230,000 tested, 0.66% active; further: on the % scale 0 is the no-effect control and ±100 the full control effect; nearly all actives have a fitted effect of over 60% in size
#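 First, the protein-peptide complex forms for 30 min at room temperature (L3MBTL1 50 nM, biotinylated H3K9me1 peptide 75 nM). Next, compounds are pin-transferred and incubated 30 min. Finally, AlphaScreen beads are added and read after 30 min.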
# KDM4E inh = inhibitors of human JMJD2E histone demethylase; B2RXH2; JMJD2E catalytic domain, FDH-coupled NADH fluorescence (FDH is formaldehyde dehydrogenase); Potency, µM (top dose mostly 57.1 µM), for the others: at the top dose activity change, negative = inhibition, actives largely listed as inhibitors; 230,000 tested, 1.6% active; active means well fitted inhibition curve with a large enough effect, not every such curve was filed as active; inconclusive means small, poorly fitted or top-dose-only effect, or another doubt; inactive means no such curve, though single readings can be large or run the other way;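 further: 0% = wells with enzyme and -100% = buffer wells without enzyme; nearly all actives have a fitted effect of over 50% in size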
# BLM inh-2 = BLM (human) helicase inhibition, confirmation | BLM DNA unwinding, fluorescence quenching, biochemical | AID 2585 | 220 tested, 40% active | shares compounds with BLM inh-1 | Potency, µM, without a hit: max response, negative = inhibition, usual class: inhibitors;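 further: strand separation dequenches TAMRA so unwinding raises red fluorescence; series mostly up to about 69 µM; on the % scale 0 is the no-effect control and ±100 the full control effect; nearly all actives have a fitted effect of over 45% in size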
# RECQ1 conf = confirmation of human RECQ1 helicase inhibitors. AID 2708. shares compounds with RECQ1 inh-1. 610 tested, 28% active. Potency, µM (titrated, usually from 229 µM), for inactives: at the highest dose activity change, negative = inhibition, actives largely listed as inhibitors. RECQ1 helicase DNA unwinding, fluorescence; further: on the % scale 0 is the no-effect control and ±100 the full control effect; nearly all actives have a fitted effect of over 45% in size
# RECQ1 ADP FP = ADP displacement flagged in RECQ1 inhibitor counter-screen; AID 2711; Potency, µM (doses to about 228 µM), for inactives: at the highest dose activity change, negative = inhibition, actives largely listed as inhibitors; 530 tested, 27% active; shares compounds with RECQ1 inh-1; ADP fluorescence polarization displacement counterscreen; further: on the % scale 0 is the no-effect control and ±100 the full control effect; nearly all actives have a fitted effect of over 45% in size
# RECQ1 inh-2 = confirmation of human RECQ1 helicase inhibitors; shares compounds with RECQ1 inh-1; recombinant RECQ1 DNA unwinding, red fluorescence; Potency, µM (top dose mostly 119 µM), for inactives: top-dose activity, negative = inhibition, usual class: inhibitors; 1,100 tested, 15% active; AID 504841; further: on the % scale 0 is the no-effect control and ±100 the full control effect; nearly all actives have a fitted effect of over 50% in size
# L3MBTL1 inh-2 = validation of human L3MBTL1 methyl-lysine binding inhibitors. shares compounds with L3MBTL1 inh-1. L3MBTL1 methyl-lysine binding inhibition, biochemical qHTS. Potency, µM, actives largely listed as inhibitors. 500 tested, 91% active; further: nearly all actives have a fitted effect of over 70% in size
# AlphaScreen ctr2 = AlphaScreen signal inhibition, L3MBTL1 hit counter-screen; shares compounds with L3MBTL1 inh-1; AlphaScreen counterscreen, signal inhibition; Potency, µM (series often up to 57.1 µM), for the others: at the top dose activity change, negative = inhibition, actives largely listed as inhibitors; 500 tested, under 10 active; AID 602224; further: 0% is about no effect
# * = called active by the depositor; i = inactive; ? = inconclusive; / = no result given; [ ] = remark or other dose. Unless noted, the call rests on the fitted dose curve; in most records, active means well fitted curve in the direction sought with a large enough effect; inconclusive means small, poorly fitted or top-dose-only effect, or another doubt; inactive means no such curve, though single readings can be large; an effect the other way counts as inactive or inconclusive. Potency means the concentration at half of the fitted maximal effect.
SMILES,RECQ1 inh-1,BLM inh-1,APE1 inh,TDP1 inh,L3MBTL1 inh-1,KDM4E inh,BLM inh-2,RECQ1 inh-2,others
Cc1cc(-c2nc3c4c5c(sc4[nH]c(=O)n3n2)CCC5)c(C)o1,12.6µM*,14.1µM*,?,?,8.91µM*,3.8%,11.5µM*,?,RECQ1 conf=17.8µM*;RECQ1 ADP FP=?;L3MBTL1 inh-2=9.47*;AlphaScreen ctr2=-1.0%
COc1cc(-c2nc3ccc(N4CCN(C)CC4)cc3[nH]2)cc(OC)c1OC,-14.0%,20µM*,-10.5%,2.9%,-11.8%,?,?,/,
Cc1cc(/C=C2/C(=N)N3C(=NC2=O)SN=C3S(C)(=O)=O)c(C)n1-c1ccccc1F,-27.7%,-11.3%,23.2%,8.6%,/,?,/,/,
Cc1ccc(C2=NC(C)(C)NC2=O)cc1,i,-2.4%,1.5%,3.5%,/,5.4%,/,/,
Cc1ccc(C)n1-c1ccc(N2CCOCC2)nc1,?,-11.6%,-4.1%,10.9%,-10.6%,?,/,-7.8%,
O=C(CSc1nc(-c2ccccc2)nc2c1Cc1ccccc1O2)Nc1ccc(C(=O)O)cc1,8.91µM*,10µM*,0.9%,4.47µM*,10µM*,?,12.9µM*,/,RECQ1 conf=3.9%[69.1 µM];L3MBTL1 inh-2=5.97*;AlphaScreen ctr2=?
COc1ccc(CCC(=O)Nc2ccc(C)c(S(=O)(=O)N(C)C)c2)cc1OC,-14.9%,0.4%,19.0%,8.5%,-0.2%,2.2%,/,/,
N[C@@H](CO)c1nnc([C@H](CC(=O)O)NC(=O)C2CCNCC2)o1,2.4%,-0.6%,2.7%,6.4%,22.6%,-21.0%,/,/,RECQ1 conf=-2.1%;RECQ1 ADP FP=6.0%
COc1ccccc1CNC(=O)COC(=O)c1cc(-c2ccco2)nc2ccccc12,?,11.2µM*,11.2µM*,/,/,?,18.2µM*,?,
CN(CCC#N)C(=O)COC(=O)c1c2c(nc3ccccc13)/C(=C/c1ccco1)CC2,15.8µM*,14.1µM*,14.1µM*,/,10µM*,25.1µM*,?,?,L3MBTL1 inh-2=2.12*;AlphaScreen ctr2=?
O=C(N/N=C/c1ccc(-c2ccccc2[N+](=O)[O-])o1)c1cncc(Br)c1,-3.9%,-11.1%,15.7%,8.2%,-5.6%,-16.7%,/,/,
CC(C)c1nnc(NC(=O)c2ccc(N3C(=O)CCC3=O)cc2)s1,5.0%,0.2%,-3.6%,0.0%,8.2%,-0.5%,/,/,
Cc1ccc(OCc2ccc(C(=O)O)o2)cc1C,/,-6.9%,-3.5%,/,/,/,/,/,
O=C(N/N=C/c1cccc(F)c1)c1cc(-c2ccco2)nc2ccccc12,22.4µM*,11.2µM*,4.47µM*,/,5.62µM*,?,5.76µM*,/,RECQ1 conf=28.2µM*;RECQ1 ADP FP=?
